Source: PubChem (National Center for Advancing Translational Sciences (NCATS))
Hits are enriched below; roughly 5.7% of the tested compounds scored in any of these assays.
L3MBTL1 inh – qHTS Assay for the Inhibitors of L3MBTL1; Potency, µM (doses to about 57.1 µM), most hits filed as inhibitors; AlphaScreen L3MBTL1–H3K9me1 peptide binding; 230,000 compounds, 0.66% hits; AID 485360, 2010; also: nearly all actives have a fitted effect of over 60% in size
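First, the protein-peptide complex forms for 30 min at room temperature (L3MBTL1 50 nM, biotinylated H3K9me1 peptide 75 nM). Next, compounds are pin-transferred and incubated 30 min. Finally, AlphaScreen beads are added and read after 30 min.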
BAZ2B block – qHTS Assay for Inhibitors of BAZ2B. Bromodomain adjacent to zinc finger domain protein 2B (Homo sapiens), Q9UIF8. AID 504333, 2011. 360,000 compounds, 4.4% hits. Potency, µM (series often up to 114 µM), most hits filed as inhibitors. AlphaScreen BAZ2B-H3K14Ac peptide displacement; also: nearly all actives have a fitted effect of over 60% in size
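In this displacement format the biotinylated H3(5-23) peptide acetylated at Lys14 serves as ligand at 50 nM, with BAZ2B at 50 nM in PBS pH 7.4 containing 0.01% Tween-20. Donor and acceptor beads are 10 ug/mL final.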
PI5P4K alpha inh – qHTS for Inhibitors of phosphatidylinositol 5-phosphate 4-kinase (PI5P4K) | Phosphatidylinositol 5-phosphate 4-kinase type-2 alpha (Homo sapiens), P48426 | PI5P4Kalpha enzyme, ADP-Glo luminescence, 60 min; active compounds read low | max response, % | 330,000 compounds, 1.2% hits | AID 652105, 2013; active = max response of -50% or lower; inconclusive = between -30% and -50%; inactive = -30% or higher; also: value at the top dose of about 77 µM
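qHTS, 1536-well: enzyme/substrate mix, compound by pin tool, 5 microM ATP final; RT 60 min; ADP-Glo reagents 1 (45 min) then 2 (30 min); luminescence.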
HP1b chromo inh – HTS for Inhibitors of HP1-beta Chromodomain Interactions with Methylated Histone Tails; Chromobox protein homolog 1 (Homo sapiens), P83916; AlphaScreen HP1-beta / biotin-H3K9me3 peptide binding; Potency, µM (highest dose often 114 µM), usual class: inhibitors; 390,000 compounds, 0.56% hits; AID 540317, 2011; also: nearly all actives have a fitted effect of over 70% in size
Target sequence (P83916 whole entry, looked up): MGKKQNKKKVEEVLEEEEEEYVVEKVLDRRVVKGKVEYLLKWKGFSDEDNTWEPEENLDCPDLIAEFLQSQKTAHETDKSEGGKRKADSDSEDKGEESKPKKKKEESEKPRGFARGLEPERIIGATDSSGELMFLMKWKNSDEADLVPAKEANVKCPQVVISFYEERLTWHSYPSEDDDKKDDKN
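AlphaScreen: HP1-beta (50 nM) preformed 30 min with biotin-H3(1-18)K9me3 peptide (50 nM) in PBS pH 7.4, 0.01% Tween-20. Compound added for 30 min at RT, then streptavidin donor/nickel chelate acceptor beads (10 ug/mL) for 30 min.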
JMJD2A Tudor inh – qHTS Assay for Inhibitors of JMJD2A-Tudor Domain. Potency, µM (doses to about 114 µM), most hits filed as inhibitors. AID 504339, 2011. Lysine-specific demethylase 4A (Homo sapiens), O75164. 390,000 compounds, 4.4% hits. AlphaScreen JMJD2A-Tudor / H3K4me3 peptide binding; also: nearly all actives have a fitted effect of over 50% in size
KDM4E inh – qHTS Assay for Inhibitors of Human Jumonji Domain Containing 2E (JMJD2E); JMJD2E catalytic domain, FDH-coupled NADH fluorescence (FDH is formaldehyde dehydrogenase); Potency, µM (doses to about 57.1 µM), actives largely listed as inhibitors; 230,000 compounds, 1.6% hits; AID 2147, 2009; active = well fitted inhibition curve with a large enough effect, not every such curve was filed as active; inconclusive = small, poorly fitted or top-dose-only effect, or another doubt; inactive = no such curve, though single readings can be large or run the other way; also: nearly all actives have a fitted effect of over 50% in size
Target sequence (B2RXH2 1-337 limits assumed): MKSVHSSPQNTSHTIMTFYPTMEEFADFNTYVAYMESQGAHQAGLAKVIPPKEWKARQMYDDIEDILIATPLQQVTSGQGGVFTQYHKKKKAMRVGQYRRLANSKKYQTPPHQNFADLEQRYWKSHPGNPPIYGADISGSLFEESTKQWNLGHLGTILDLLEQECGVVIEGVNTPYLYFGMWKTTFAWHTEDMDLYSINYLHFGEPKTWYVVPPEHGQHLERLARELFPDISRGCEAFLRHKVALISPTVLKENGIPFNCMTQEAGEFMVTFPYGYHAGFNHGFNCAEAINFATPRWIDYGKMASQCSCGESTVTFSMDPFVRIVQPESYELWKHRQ
Of the large screens only hits and unclear results are named; the others gave an inactive call. Unless noted, calls follow the shape of the dose curve; as a rule, active = well fitted inhibition curve with a large enough effect; inconclusive = small, poorly fitted or top-dose-only effect; inactive = no such curve, though single readings can be large or run the other way.

O=C1NC(=S)SC1=Cc1ccccc1Br	PI5P4K alpha inh -72.1, HP1b chromo inh inconclusive, JMJD2A Tudor inh inconclusive (no result: L3MBTL1 inh, BAZ2B block, KDM4E inh)
Oc1c(Br)cc(Br)cc1/C=N/n1c(-c2ccccc2)n[nH]c1=S	BAZ2B block inconclusive, PI5P4K alpha inh -54.1, HP1b chromo inh inconclusive, JMJD2A Tudor inh 39.8µM (no result: KDM4E inh)
O=C(COc1ccc2ccccc2c1)NCCNC(=O)COc1ccc2ccccc2c1	BAZ2B block inconclusive (no result: L3MBTL1 inh)
COc1ccc(/C=N/Nc2ccc(C(F)(F)F)cc2[N+](=O)[O-])cc1O	BAZ2B block inconclusive, HP1b chromo inh inconclusive, JMJD2A Tudor inh 89µM
CCOC(=O)C1CCN(S(=O)(=O)c2cc(C(=O)N3CCCCC3)ccc2OC)CC1	none (no result: L3MBTL1 inh, KDM4E inh)
O=C(Nc1nc(-c2cc(Cl)sc2Cl)cs1)c1ccc(Br)s1	none (no result: L3MBTL1 inh)
Cc1nc(C)c(-c2csc(Nc3ccc(C(=O)O)c(O)c3)n2)s1	BAZ2B block inconclusive, PI5P4K alpha inh -72 (no result: KDM4E inh)
Cc1cc(C(=O)CN2CCCCC2)c(C)n1-c1ccc(F)cc1	BAZ2B block inconclusive, KDM4E inh inconclusive
CN(C(=O)CSc1n[nH]c(=O)[nH]c1=O)c1ccccc1	none (no result: BAZ2B block, KDM4E inh)
S=C(Nc1ccccc1)Nc1nc2ccccc2n1CCOc1ccccc1	L3MBTL1 inh 10µM, BAZ2B block 6.3µM, JMJD2A Tudor inh 45µM (no result: PI5P4K alpha inh)
CN(C)CCCN1c2ccc([N+](=O)[O-])cc2CCc2cc([N+](=O)[O-])ccc21	HP1b chromo inh inconclusive, JMJD2A Tudor inh 18µM (no result: L3MBTL1 inh, BAZ2B block, PI5P4K alpha inh, KDM4E inh)
C#CCOCCOCCOCCNc1nc(N2CCOCC2)nc(N2CCN(C(=O)[C@H](CC(N)=O)n3cc(C(N)[C@@H](C)CC)nn3)CC2)n1 (stereo partly specified)	none (no result: BAZ2B block, KDM4E inh)
O=C(NCc1ccco1)c1cccc2c1C(=O)c1ccc(/C=C/c3ccccc3)cc1S2(=O)=O	L3MBTL1 inh inconclusive, PI5P4K alpha inh -72, HP1b chromo inh inconclusive, JMJD2A Tudor inh 40µM (no result: BAZ2B block, KDM4E inh)
O=[N+]([O-])c1ccc2[nH]c(=S)sc2c1	PI5P4K alpha inh -75, HP1b chromo inh inconclusive, JMJD2A Tudor inh 50µM (no result: L3MBTL1 inh, BAZ2B block, KDM4E inh)
CC(=O)NCCn1c(SCc2ccccc2F)nc2ccccc2c1=O	none (no result: PI5P4K alpha inh)
O=C(c1ccc(-n2cccn2)cc1)N1CCc2c([nH]c3ccccc23)C1c1ccccn1 (stereo unspecified)	BAZ2B block inconclusive, JMJD2A Tudor inh inconclusive
COc1cc(Nc2nc3ccccc3nc2NS(=O)(=O)c2ccc([N+](=O)[O-])cc2)cc(OC)c1OC	BAZ2B block 7.9µM, JMJD2A Tudor inh inconclusive (no result: L3MBTL1 inh, KDM4E inh)
COc1ccc(C(CCN2CCOCC2)c2c(O)cc(OC)cc2OC)cc1 (stereo unspecified)	none (no result: L3MBTL1 inh)
O=C(O)c1c[nH]ccc1=O	BAZ2B block inconclusive, JMJD2A Tudor inh 7.1µM (no result: PI5P4K alpha inh)
CCCSc1nc(C)c(-c2csc(C(C#N)=C3CCCC3)n2)cc1C#N	L3MBTL1 inh inconclusive, BAZ2B block 20µM, JMJD2A Tudor inh 50µM, KDM4E inh inconclusive (no result: PI5P4K alpha inh)
CCn1c(C)[n+](Cc2ccccc2)c2ccc(C(=O)OC)cc21	none (no result: L3MBTL1 inh, BAZ2B block)
COc1ccccc1/C=C/C=N/N1CCN(c2ccccn2)CC1	BAZ2B block 50µM, HP1b chromo inh inconclusive, JMJD2A Tudor inh inconclusive, KDM4E inh inconclusive
COc1ccc(NCc2cccn2-c2nnc(N3CCC(C)CC3)s2)c(OC)c1	BAZ2B block inconclusive, HP1b chromo inh inconclusive, JMJD2A Tudor inh 28µM (no result: L3MBTL1 inh, PI5P4K alpha inh, KDM4E inh)
CCOc1ccc(NC(=O)CSc2oc(-c3ccc(F)cc3)nc2S(=O)(=O)c2ccc(C)cc2)cc1	none (no result: L3MBTL1 inh, PI5P4K alpha inh, KDM4E inh)
COC(=O)C(=O)/C=C(\O)c1ccc(C)cc1	BAZ2B block inconclusive, JMJD2A Tudor inh 79µM, KDM4E inh inconclusive
COCCNC(=O)c1cc2c(c(-c3cccc(C#Cc4ccc(OC)c(OC)c4)c3)n1)[C@H](CCO)N(S(=O)C(C)(C)C)C2 (stereo partly specified)	none (no result: L3MBTL1 inh, BAZ2B block, HP1b chromo inh, JMJD2A Tudor inh, KDM4E inh)
COc1ccc(NC(=O)Cn2c3ncccc3c(=O)n2-c2ccc(C)c(C)c2)c(OC)c1	none (no result: L3MBTL1 inh, PI5P4K alpha inh, KDM4E inh)
Oc1c(CN2CCOCC2)cc(CN2CCOCC2)c(O)c1O	HP1b chromo inh 6.3µM, JMJD2A Tudor inh 11µM (no result: L3MBTL1 inh, BAZ2B block, KDM4E inh)
c1csc(CNCCCN2CCOCC2)c1	none
